# Laboratory results reported in article PMC7862700, “An all-to-all approach to the identification of sequence-specific readers for epigenetic DNA modifications on cytosine”.
# How the values were obtained:
# Assay in all cases: DAPPL (digital affinity profiling via proximity ligation, sequencing); 10 mM Tris-HCl pH 7.5, 50 mM NaCl, 1 mM DTT, 4% glycerol, room temperature, 30 min; GST-TFs on glutathione beads, 16-mer random dsDNA library, 0.1% formaldehyde crosslink after washing; high values mean tight binding
# [1] = biological target: T1, FEV (Homo sapiens, UniProt Q99581 1-238); conditions: protein: recombinant; tags: N-terminal GST; dsDNA, one strand shown
# T1 sequence: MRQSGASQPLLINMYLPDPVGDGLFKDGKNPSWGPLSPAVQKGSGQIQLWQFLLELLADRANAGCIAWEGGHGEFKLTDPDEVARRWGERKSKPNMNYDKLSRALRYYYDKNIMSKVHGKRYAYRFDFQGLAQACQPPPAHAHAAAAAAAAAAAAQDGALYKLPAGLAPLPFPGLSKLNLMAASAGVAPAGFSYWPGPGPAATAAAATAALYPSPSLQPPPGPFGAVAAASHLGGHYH
# Method in brief: (§1)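 Binding signal is each hexamer's read frequency for a factor divided by its frequency in the tag-only sample. The factors were GST-fused human transcription factors from yeast, captured on glutathione beads, DNA-barcoded and pooled with that sample. Pools were incubated with 200 nmole of a random double-stranded 16-mer DNA library in Tris/NaCl/DTT/glycerol buffer at room temperature for 30 min, then washed, crosslinked with 0.1% formaldehyde, proximity-ligated with BsaI/T4 ligase (1 h, 37 °C), PCR-amplified and sequenced on an Illumina NextSeq500.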
# [2] = biological target: ETV5 (Homo sapiens, UniProt P41161 1-510); conditions: protein: recombinant; tags: N-terminal GST; dsDNA, one strand shown
# Method in brief: as §1
# [3] = biological target: HSF1 (Homo sapiens, UniProt Q00613 1-529); conditions: protein: recombinant; tags: N-terminal GST; chain copies: 3; dsDNA, one strand shown
# Method in brief: as §1
# [4] = biological target: T2, SPIC (Homo sapiens, UniProt Q8N5J4 1-248); conditions: protein: recombinant; tags: N-terminal GST; dsDNA, one strand shown
# T2 sequence: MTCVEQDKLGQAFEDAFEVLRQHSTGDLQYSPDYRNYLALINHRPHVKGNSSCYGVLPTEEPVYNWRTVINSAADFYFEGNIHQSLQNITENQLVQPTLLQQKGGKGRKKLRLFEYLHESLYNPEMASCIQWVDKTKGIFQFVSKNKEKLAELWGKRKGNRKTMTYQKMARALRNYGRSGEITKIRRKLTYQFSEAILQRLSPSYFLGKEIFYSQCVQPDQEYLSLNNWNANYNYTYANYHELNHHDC
# Method in brief: as §1
# [5] = biological target: ELF4 (Homo sapiens, UniProt Q99607 1-663); conditions: protein: recombinant; tags: N-terminal GST; dsDNA, one strand shown
# Method in brief: as §1
# [6] = biological target: T3, ELK4 (Homo sapiens, UniProt P28324-2 1-405); conditions: protein: recombinant; tags: N-terminal GST; dsDNA, one strand shown
# T3 sequence: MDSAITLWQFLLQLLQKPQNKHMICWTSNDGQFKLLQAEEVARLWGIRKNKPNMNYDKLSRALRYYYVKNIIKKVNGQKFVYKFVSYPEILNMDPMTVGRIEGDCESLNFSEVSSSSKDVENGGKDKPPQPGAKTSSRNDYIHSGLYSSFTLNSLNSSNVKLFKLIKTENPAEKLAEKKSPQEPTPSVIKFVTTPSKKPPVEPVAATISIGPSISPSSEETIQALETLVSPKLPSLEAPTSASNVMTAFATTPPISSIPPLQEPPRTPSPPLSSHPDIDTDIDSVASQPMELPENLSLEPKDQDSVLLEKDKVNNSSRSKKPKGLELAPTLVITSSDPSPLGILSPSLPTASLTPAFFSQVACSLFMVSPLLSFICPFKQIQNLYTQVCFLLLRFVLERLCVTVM
# Method in brief: as §1
# [7] = biological target: T4, ETV2 (Homo sapiens, UniProt O00321 1-342); conditions: protein: recombinant; tags: N-terminal GST; dsDNA, one strand shown
# T4 sequence: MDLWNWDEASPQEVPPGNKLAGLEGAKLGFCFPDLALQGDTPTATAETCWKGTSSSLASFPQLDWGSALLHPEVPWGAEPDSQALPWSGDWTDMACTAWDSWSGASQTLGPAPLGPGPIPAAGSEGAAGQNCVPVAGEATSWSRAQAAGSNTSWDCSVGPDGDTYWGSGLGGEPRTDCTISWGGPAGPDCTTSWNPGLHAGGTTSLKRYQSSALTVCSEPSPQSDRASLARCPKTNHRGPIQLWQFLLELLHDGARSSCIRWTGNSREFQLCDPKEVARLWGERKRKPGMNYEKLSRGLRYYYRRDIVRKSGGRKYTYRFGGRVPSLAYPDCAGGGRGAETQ
# Method in brief: as §1
# [8] = biological target: T5, ELF3 (Homo sapiens, UniProt P78545 1-371); conditions: protein: recombinant; tags: N-terminal GST; dsDNA, one strand shown
# T5 sequence: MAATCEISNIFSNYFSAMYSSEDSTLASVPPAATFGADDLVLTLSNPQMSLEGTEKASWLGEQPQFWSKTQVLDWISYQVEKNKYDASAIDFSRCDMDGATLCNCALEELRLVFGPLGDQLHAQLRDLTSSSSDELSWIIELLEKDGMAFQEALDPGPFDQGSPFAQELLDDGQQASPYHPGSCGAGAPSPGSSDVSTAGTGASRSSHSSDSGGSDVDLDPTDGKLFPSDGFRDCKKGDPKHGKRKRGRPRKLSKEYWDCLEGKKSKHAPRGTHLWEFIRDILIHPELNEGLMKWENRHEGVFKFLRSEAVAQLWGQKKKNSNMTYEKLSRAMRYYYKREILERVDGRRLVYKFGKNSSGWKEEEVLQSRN
# Method in brief: as §1
# [9] = biological target: CRX (Homo sapiens, UniProt O43186 1-299); conditions: protein: recombinant; tags: N-terminal GST; dsDNA, one strand shown
# Method in brief: as §1
# [10] = biological target: ETV1 (Homo sapiens, UniProt P50549 1-477); conditions: protein: recombinant; tags: N-terminal GST; dsDNA, one strand shown
# Method in brief: as §1
# [11] = biological target: T6, ERF (Homo sapiens, UniProt P50548 1-548); conditions: protein: recombinant; tags: N-terminal GST; dsDNA, one strand shown
# T6 sequence: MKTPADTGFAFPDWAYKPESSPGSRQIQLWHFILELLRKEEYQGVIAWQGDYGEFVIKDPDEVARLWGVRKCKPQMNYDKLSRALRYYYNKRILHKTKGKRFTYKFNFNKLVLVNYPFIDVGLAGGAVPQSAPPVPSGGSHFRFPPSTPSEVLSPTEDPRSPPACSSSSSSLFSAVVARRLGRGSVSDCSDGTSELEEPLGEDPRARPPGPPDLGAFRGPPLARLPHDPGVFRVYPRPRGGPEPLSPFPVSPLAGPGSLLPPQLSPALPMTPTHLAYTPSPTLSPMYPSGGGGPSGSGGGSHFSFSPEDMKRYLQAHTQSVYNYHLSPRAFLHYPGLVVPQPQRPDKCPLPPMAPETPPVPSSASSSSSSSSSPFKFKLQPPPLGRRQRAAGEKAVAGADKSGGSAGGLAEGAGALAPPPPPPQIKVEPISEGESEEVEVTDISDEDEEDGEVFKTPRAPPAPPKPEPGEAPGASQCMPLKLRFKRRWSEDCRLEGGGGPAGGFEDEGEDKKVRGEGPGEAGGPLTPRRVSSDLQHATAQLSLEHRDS
# Method in brief: as §1
# [12] = biological target: T7, ETV3L (Homo sapiens, UniProt Q6ZN32 1-361); conditions: protein: recombinant; tags: N-terminal GST; dsDNA, one strand shown
# T7 sequence: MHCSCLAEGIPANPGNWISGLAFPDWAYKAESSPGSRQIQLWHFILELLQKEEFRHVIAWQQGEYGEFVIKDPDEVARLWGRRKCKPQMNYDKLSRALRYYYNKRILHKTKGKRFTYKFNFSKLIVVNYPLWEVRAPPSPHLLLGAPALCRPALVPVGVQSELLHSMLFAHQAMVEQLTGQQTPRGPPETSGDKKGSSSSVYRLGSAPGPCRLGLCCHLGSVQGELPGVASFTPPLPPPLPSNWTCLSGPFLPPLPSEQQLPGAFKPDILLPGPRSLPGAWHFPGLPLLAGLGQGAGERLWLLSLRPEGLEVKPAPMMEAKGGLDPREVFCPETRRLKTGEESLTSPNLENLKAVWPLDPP
# Method in brief: as §1
# [13] = biological target: T8, ETS2 (Homo sapiens, UniProt P15036 1-469); conditions: protein: recombinant; tags: N-terminal GST; dsDNA, one strand shown
# T8 sequence: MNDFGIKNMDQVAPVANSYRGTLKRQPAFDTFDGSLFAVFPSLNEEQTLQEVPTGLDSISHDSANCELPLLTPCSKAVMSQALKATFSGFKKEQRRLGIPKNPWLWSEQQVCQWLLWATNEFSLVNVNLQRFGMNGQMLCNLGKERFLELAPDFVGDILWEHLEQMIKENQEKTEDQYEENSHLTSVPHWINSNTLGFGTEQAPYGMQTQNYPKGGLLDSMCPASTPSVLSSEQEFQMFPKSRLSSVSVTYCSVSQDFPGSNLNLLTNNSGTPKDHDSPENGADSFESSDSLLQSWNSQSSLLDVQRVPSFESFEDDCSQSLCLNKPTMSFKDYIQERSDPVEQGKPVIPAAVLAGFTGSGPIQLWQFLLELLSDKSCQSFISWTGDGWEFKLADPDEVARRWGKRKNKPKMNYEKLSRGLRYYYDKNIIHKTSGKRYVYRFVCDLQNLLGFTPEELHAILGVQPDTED
# Method in brief: as §1
# [14] = biological target: T9, SPDEF (Homo sapiens, UniProt O95238 1-335); conditions: protein: recombinant; tags: N-terminal GST; dsDNA, one strand shown
# T9 sequence: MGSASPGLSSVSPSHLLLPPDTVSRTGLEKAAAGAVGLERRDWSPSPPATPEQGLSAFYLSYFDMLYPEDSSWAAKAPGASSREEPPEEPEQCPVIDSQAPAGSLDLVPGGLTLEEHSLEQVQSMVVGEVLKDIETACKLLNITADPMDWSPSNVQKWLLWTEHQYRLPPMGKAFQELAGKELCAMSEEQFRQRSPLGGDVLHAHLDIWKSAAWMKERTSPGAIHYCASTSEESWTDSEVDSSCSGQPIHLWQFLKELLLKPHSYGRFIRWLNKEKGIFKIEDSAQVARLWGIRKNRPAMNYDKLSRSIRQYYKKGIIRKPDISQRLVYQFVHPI
# Method in brief: as §1
# [15] = biological target: T10, ETV7 (Homo sapiens, UniProt Q9Y603 1-341); conditions: protein: recombinant; tags: N-terminal GST; dsDNA, one strand shown
# T10 sequence: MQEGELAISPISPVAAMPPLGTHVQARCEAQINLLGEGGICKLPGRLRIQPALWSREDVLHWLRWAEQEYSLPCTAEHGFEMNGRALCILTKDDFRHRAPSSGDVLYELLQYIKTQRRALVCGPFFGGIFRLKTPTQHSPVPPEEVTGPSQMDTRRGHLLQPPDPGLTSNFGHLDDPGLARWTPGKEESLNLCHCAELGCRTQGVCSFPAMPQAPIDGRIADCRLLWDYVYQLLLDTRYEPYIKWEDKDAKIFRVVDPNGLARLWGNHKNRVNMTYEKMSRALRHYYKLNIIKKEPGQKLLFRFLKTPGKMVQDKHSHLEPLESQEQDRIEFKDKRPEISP
# Method in brief: as §1
# [16] = biological target: T11, ELF5 (Homo sapiens, UniProt Q9UKW6-2 1-255); conditions: protein: recombinant; tags: N-terminal GST; dsDNA, one strand shown
# T11 sequence: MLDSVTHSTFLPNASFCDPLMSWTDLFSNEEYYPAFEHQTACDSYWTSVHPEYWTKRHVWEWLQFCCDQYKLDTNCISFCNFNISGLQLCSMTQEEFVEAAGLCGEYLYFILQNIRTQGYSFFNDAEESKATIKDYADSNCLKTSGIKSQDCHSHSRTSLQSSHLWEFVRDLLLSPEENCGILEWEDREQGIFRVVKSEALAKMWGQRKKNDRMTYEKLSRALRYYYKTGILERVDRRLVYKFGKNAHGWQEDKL
# Method in brief: as §1
# [17] = biological target: T12, ETV3 (Homo sapiens, UniProt P41162-2 1-143); conditions: protein: recombinant; tags: N-terminal GST; dsDNA, one strand shown
# T12 sequence: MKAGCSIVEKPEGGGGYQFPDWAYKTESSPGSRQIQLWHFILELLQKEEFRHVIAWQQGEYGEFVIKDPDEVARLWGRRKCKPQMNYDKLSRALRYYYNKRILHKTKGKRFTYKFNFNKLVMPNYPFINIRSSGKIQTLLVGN
# Method in brief: as §1
# [18] = biological target: ETV6 (Homo sapiens, UniProt P41212 1-452); conditions: protein: recombinant; tags: N-terminal GST; dsDNA, one strand shown
# Method in brief: as §1
# Sequence of ETV5 (P41161 whole entry): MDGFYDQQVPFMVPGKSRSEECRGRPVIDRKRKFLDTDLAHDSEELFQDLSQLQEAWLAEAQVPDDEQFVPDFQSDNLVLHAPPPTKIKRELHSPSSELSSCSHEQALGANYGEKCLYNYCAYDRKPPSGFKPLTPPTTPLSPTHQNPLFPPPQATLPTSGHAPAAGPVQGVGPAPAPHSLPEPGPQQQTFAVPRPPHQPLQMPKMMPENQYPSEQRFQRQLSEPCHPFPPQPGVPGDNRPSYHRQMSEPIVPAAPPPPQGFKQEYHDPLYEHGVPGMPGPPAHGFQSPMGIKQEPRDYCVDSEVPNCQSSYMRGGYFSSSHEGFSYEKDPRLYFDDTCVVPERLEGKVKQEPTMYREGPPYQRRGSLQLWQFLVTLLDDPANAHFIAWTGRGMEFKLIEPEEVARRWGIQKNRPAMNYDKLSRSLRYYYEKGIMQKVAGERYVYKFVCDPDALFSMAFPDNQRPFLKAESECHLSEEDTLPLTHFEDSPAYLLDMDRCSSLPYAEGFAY
# Sequence of ETV1 (P50549 whole entry): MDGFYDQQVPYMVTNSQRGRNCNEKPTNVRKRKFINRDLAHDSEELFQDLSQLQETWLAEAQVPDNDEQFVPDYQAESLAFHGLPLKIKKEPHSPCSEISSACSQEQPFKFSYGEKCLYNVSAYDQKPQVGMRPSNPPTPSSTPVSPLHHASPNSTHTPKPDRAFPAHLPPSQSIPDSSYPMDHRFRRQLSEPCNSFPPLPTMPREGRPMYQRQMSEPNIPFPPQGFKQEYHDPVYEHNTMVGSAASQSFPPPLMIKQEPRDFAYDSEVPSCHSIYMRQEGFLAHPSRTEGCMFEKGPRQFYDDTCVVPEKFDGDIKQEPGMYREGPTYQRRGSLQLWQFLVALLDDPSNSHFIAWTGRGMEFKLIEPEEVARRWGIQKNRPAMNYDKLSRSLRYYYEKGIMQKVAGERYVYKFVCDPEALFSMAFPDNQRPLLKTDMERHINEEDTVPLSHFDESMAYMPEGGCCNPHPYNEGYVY
# Sequence of HSF1 (Q00613 whole entry): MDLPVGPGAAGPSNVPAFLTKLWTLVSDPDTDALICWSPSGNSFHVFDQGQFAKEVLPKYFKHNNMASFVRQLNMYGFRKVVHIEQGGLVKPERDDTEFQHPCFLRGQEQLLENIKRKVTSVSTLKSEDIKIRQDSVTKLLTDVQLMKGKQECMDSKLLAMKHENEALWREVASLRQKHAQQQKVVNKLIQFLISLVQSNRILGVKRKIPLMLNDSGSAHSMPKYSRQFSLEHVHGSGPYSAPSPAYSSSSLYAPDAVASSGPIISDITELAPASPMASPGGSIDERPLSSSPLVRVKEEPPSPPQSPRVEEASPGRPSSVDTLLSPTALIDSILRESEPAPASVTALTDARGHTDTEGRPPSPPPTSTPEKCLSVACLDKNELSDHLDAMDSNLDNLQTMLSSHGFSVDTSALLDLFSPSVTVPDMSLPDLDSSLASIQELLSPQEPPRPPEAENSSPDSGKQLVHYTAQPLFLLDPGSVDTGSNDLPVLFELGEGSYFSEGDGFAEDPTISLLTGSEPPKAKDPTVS
# Sequence of ELF4 (Q99607 whole entry): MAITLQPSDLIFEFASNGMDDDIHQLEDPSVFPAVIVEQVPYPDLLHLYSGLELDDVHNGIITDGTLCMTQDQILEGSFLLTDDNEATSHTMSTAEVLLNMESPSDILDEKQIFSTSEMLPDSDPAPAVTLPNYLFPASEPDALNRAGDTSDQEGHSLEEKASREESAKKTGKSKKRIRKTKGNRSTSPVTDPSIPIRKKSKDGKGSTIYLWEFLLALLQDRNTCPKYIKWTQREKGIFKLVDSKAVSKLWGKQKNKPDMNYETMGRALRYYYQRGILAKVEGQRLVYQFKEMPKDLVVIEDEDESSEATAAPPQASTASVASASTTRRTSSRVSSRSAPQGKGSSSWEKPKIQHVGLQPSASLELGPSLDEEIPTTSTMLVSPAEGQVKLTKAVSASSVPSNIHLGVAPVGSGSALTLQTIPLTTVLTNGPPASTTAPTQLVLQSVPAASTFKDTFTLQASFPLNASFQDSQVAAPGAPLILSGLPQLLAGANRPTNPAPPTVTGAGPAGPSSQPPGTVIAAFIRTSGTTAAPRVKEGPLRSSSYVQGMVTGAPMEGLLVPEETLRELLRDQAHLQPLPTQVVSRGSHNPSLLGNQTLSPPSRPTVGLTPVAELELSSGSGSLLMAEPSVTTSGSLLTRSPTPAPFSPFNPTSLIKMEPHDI
# Sequence of CRX (O43186 whole entry): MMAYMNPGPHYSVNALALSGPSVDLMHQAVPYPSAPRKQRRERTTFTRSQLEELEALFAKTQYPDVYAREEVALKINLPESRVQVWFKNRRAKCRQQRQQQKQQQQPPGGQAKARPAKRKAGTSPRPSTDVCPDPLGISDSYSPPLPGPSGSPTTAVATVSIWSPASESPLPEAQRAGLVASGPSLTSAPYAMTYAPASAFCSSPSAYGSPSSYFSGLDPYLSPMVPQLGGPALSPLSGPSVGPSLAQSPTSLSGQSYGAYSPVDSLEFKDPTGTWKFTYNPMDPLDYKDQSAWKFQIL
# Sequence of ETV6 (P41212 whole entry): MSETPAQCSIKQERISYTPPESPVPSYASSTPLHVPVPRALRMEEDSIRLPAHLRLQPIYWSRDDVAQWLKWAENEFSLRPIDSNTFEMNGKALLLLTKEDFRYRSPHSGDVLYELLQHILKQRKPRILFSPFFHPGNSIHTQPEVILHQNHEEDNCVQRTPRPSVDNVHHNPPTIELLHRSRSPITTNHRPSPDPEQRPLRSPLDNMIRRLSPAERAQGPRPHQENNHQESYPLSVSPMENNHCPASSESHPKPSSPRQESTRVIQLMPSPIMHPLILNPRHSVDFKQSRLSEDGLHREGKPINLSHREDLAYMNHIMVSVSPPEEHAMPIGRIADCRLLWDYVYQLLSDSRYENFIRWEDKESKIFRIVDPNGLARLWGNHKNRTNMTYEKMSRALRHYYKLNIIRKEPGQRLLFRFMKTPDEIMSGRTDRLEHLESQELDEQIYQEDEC
sequence,measurement,setting,value
TTATGA,binding signal,[1],"1.07 fold enrichment (6-mer frequency, TF over GST control)"
same,binding signal,[2],"1.16 fold enrichment (6-mer frequency, TF over GST control)"
same,binding signal,[3],"1.45 fold enrichment (6-mer frequency, TF over GST control)"
same,binding signal,[4],"1.26 fold enrichment (6-mer frequency, TF over GST control)"
same,binding signal,[5],"1.05 fold enrichment (6-mer frequency, TF over GST control)"
same,binding signal,[6],"1.07 fold enrichment (6-mer frequency, TF over GST control)"
same,binding signal,[7],"1.09 fold enrichment (6-mer frequency, TF over GST control)"
same,binding signal,[8],"1.31 fold enrichment (6-mer frequency, TF over GST control)"
same,binding signal,[9],"1.99 fold enrichment (6-mer frequency, TF over GST control)"
same,binding signal,[10],"1.17 fold enrichment (6-mer frequency, TF over GST control)"
same,binding signal,[11],"1.23 fold enrichment (6-mer frequency, TF over GST control)"
same,binding signal,[12],"1.22 fold enrichment (6-mer frequency, TF over GST control)"
same,binding signal,[13],"1.13 fold enrichment (6-mer frequency, TF over GST control)"
same,binding signal,[14],"1.13 fold enrichment (6-mer frequency, TF over GST control)"
same,binding signal,[15],"1.12 fold enrichment (6-mer frequency, TF over GST control)"
same,binding signal,[16],"1.09 fold enrichment (6-mer frequency, TF over GST control)"
same,binding signal,[17],"1.21 fold enrichment (6-mer frequency, TF over GST control)"
same,binding signal,[18],"1.19 fold enrichment (6-mer frequency, TF over GST control)"
